# Laboratory results reported in PubChem BioAssay (EPA / NIEHS).
# Several values for one entry are separate records, joined by “and”; a condition that tells them apart may be missing. Equal values may be shown once. Activity calls are given as the source filed them. Rule for the calls: active = hit-call score of the fitted dose curve at least 0.9, where 1 is the maximum; inactive = score below 0.9.
# Read-out: Plasminogen activator inhibitor-1 (PAI1), SERPINE1 (gene 5054)
# Assay: BSK_KF3CT_PAI1: BioMAP Diversity Plus: KF3CT Assay for Plasminogen activator inhibitor-1 (PAI1) Biomarker Activity (AID 2284252)
# Conditions: primary human keratinocytes with fibroblasts
# Description: BSK_KF3CT is a cell-based, multiplexed-readout assay that uses keratinocytes and foreskin fibroblasts, a human skin primary cell co-culture, with measurements taken at 24 hours after chemical dosing in a 96-well plate.BSK_KF3CT_PAI1 is an assay component measured in the BSK_KF3CT assay. It measures PAI-1 antibody related to regulation of gene expression using ELISA technology.Data from the assay component BSK_KF3CT_PAI1 was analyzed at the endpoint, BSK_KF3CT_PAI1, in the positive analysis fitting direction relative to DMSO as the negative control and baseline of activity. Using a type of binding reporter, gain or loss-of-signal activity can be used to understand protein changes. To generalize the intended target to other relatable targets, this assay endpoint is annotated to the 'cytokine' intended target family, where the subfamily is 'plasmogen activator inhibitor'.
# The levels of cell surface (or secreted, indicated by the prefix "s") biomarker endpoints were measured by ELISA. Overt cytotoxicity to cells in confluent adherent cultures (all systems other than the BT system) was assessed by measuring total protein levels using sulforhodamine B (SRB) staining in parallel cultures at the time of biomarker measurements, indicated as SRB endpoints. For proliferation assays for adherent cell types, individual cell types are cultured at sub-confluence and relative cell numbers quantified by SRB staining at time points optimized for each system (48 h: 3C and CASM3C systems; 72 h: BT and HDF3CGF systems; 96 h: SAg system). SRB was performed by staining cells with 0.1% SRB after fixation with 10% TCA and reading wells at 560 nm.Viability and proliferation of PBMC (T cells) was quantified by Alamar Blue reduction for the SAg and BT systems. For PBMC viability (referred to as PBMC Cytotoxicity within the assay endpoint names), cells were plated (75,000/well in a 96-well plate) and then chemical samples added for 1 h before addition of activators, SEB and TSST-1 (20 ng/mL final concentration each). Cells were incubated for 90 h. Then, Alamar Blue (20 uL/well) (Invitrogen, Cat DAL1100) was added for 6 h, and the plates were read with a fluorescence microplate reader at 546/580 nm (excitation/emission). For PBMC proliferation, cells were plated and activated as above but incubated for only 16 h prior to addition of Alamar Blue. Plates were read after 6 h.
SMILES,outcome,AC50
CC(C)CCCC(C)(C)O,inactive,
O=C(O)C(F)(F)OC(F)(F)C(F)(F)OC(F)(F)C(F)(F)C(F)(F)C(F)(F)F,inactive,
OCC(F)(OC(F)(F)C(F)(OC(F)(F)C(F)(F)C(F)(F)F)C(F)(F)F)C(F)(F)F (stereo not drawn),,5 µM (active) and 4.79 µM (active)
c1ccc(OCCOc2ccccc2)cc1,inactive,
O=C(O)C(F)(F)C(F)(F)C(F)(F)C(F)(F)C(F)(F)C(F)(F)C(F)(F)C(F)F,inactive,
O=S(=O)(O)C(F)(F)C(F)(F)OC(F)(F)C(F)(F)F,inactive,
CCCCN(CCO)CCO,inactive,
C=C(C)C(=O)OCCC(F)(F)C(F)(F)C(F)(F)C(F)(F)C(F)(F)C(F)(F)C(F)(F)C(F)(F)F,inactive,
CC(=O)c1ccc(C)cc1,inactive,
CCn1cc(C(=O)O)c(=O)c2ccc(C)nc21,inactive,
CCCO[Si](OCCC)(OCCC)OCCC,inactive,
CC(C)(CO)CO,inactive,
C=C(F)C(=O)OC(C(F)(F)F)C(F)(F)F,inactive,
